# Rows were chosen to be rich in hits. Some 4.3% of all compounds tested hit in one or more screens of this group.
# ADAM10 inh = inhibitors of human ADAM10; O14672; recombinant ADAM10, EDANS/DABCYL FRET peptide cleavage, 3 h; inhibition, % at 7 µM; 370,000 tested, 0.62% active;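 active = inhibition above a per-campaign cutoff equal to the mean of compounds falling between control-based bounds plus 3 SD, cut at about 20% in these data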;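 also: 0% = DMSO wells while the 100% control is not disclosed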
# NR3A LBD binder = modulates the human NR3A ligand-binding domain; NR3A LBD differential scanning fluorimetry, Tm shift; 0% = protein alone, 100% = glycine-bound protein; Tm shift relative to glycine control, % at 25 µM; 340,000 tested, 2.5% active; AID 1259313;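 active = melting temperature shift of at least 10% of the positive control shift, at one fixed dose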
# ADAM17 inh = inhibitors of human ADAM17 | inhibition, % at 6.95 µM | AID 720648 | recombinant ADAM17, EDANS/DABCYL FRET peptide cleavage | P78536 | 370,000 tested, 0.83% active;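 active = inhibition above the mean of compounds lying between control limits plus 3 SD, set per campaign, cut at about 8.5% in these data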;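 also: 0% = DMSO-only wells as the low control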
# Target sequence (P78536 215-824 limits assumed): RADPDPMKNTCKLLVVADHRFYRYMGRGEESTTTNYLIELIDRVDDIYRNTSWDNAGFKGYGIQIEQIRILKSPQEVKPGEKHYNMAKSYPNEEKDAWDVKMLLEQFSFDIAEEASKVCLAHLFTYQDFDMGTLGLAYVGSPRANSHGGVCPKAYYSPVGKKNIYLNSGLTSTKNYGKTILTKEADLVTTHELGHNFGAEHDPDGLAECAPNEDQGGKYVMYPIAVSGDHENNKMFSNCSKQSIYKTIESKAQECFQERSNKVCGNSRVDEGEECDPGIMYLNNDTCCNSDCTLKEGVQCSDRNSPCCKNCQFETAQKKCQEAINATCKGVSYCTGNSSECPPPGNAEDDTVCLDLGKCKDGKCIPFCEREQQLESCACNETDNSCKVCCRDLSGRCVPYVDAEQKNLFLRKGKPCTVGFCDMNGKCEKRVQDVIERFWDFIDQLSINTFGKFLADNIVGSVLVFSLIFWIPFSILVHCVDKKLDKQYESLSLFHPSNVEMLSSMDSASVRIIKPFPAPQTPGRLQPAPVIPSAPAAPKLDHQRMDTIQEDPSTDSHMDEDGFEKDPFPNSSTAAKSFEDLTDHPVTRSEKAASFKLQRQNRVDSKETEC
# FAS-TE inh = FAS thioesterase (human) inhibition; P49327; 360,000 tested, 0.67% active; inhibition, % at 15 µM; recombinant FAS-TE, OMFH fluorogenic substrate, fluorescence endpoint;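 active = compounds whose normalised, plate-corrected inhibition of enzyme fluorescence in the single-dose primary screen is 50% or more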;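 also: 0% = DMSO with enzyme and 100% = substrate without enzyme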
# sPLA2-III inh = Blocks human group III sPLA2 activity; inhibition, % at 12.2 µM; 370,000 tested, 0.56% active; QFRET BODIPY PC-A2 liposome hydrolysis, fluorescence;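 active = inhibition above mean plus 3 SD of compounds lying within the high and low control bounds, cut at about 19% in these data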;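 also: 0% = median of test compound wells and 100% = no enzyme DMSO wells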
# ADAM10 confirm = human ADAM10 inhibition, confirmation; shares compounds with ADAM10 inh; AID 743208; inhibition, % at 6.95 µM; 2,100 tested, 1% active; ADAM10 QFRET peptide cleavage, EDANS fluorescence;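 active = inhibition above about 20% chosen separately for each screening run, limit read from the data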;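 also: 0% = DMSO wells and 100% = marimastat wells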
# ADAM17 ctr = ADAM17 inhibition, counter-screen for ADAM10 exosite hits | shares compounds with ADAM10 inh | ADAM17 QFRET peptide cleavage, EDANS fluorescence | inhibition, % at 6.95 µM | 2,100 tested, 0.5% active | AID 743214;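 active = mean triplicate inhibition above the solvent-only control wells' mean plus 3 SD, cut at about 12% in these data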;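 also: 0% = DMSO wells and 100% = marimastat wells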
# ADAM10 counter = counter-screen for ADAM17 exosite inhibitors: inhibitors of human ADAM10 | inhibition, % at 6.95 µM | AID 743256 | 2,900 tested, 47% active | recombinant ADAM10, EDANS/DABCYL FRET peptide cleavage, 3 h | shares compounds with ADAM17 inh;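 active = mean inhibition over the triplicate runs exceeds the activity threshold set in the earlier primary screen, cut at about 20% in these data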;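 also: 0% = DMSO wells and 100% = marimastat wells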
# ADAM17 confirm = human ADAM17 inhibition, confirmation | shares compounds with ADAM17 inh | recombinant ADAM17, EDANS/DABCYL QFRET peptide cleavage | inhibition, % at 6.95 µM | 2,900 tested, 65% active | AID 743257;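 active = mean inhibition across replicates above the hit cutoff set in the primary screen, cut at about 8.5% in these data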;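 also: 0% = DMSO wells and 100% = marimastat wells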
# Numbers without * were called inactive; . = not tested or not shown.
SMILES,ADAM10 inh,NR3A LBD binder,ADAM17 inh,FAS-TE inh,sPLA2-III inh,ADAM10 confirm,ADAM17 ctr,ADAM10 counter,ADAM17 confirm
Cc1ccc([C@H]2N[C@]3(CCCN(Cc4ccc(C(F)(F)F)cc4)C3=O)[C@H]3C(=O)N(Cc4ccccc4)C(=O)[C@@H]23)cc1,27.6*,.,11.6*,35.9,-4.9,3.7,0.8,33.6*,20.2*
CCOC(=O)c1c(C)nc2sc3c(=O)n(-c4ccc(C(C)=O)cc4)cnc3c2c1-c1ccc(OC)cc1,-0.8,0.7,-5.0,38.4,0.9,.,.,.,.
COC(=O)[C@@]12CCCCC3=C1N(CCC3)C(=O)[C@H]2CC(=O)NCCCCc1ccccc1,0.3,.,-0.7,.,-8.2,.,.,.,.
CC(C)N1CCCCC(NC(=O)c2ccc(-c3ccccc3)cc2)C1=O (configuration not stated),1.4,.,-0.7,.,-3.0,.,.,.,.
Cc1ccccc1S(=O)(=O)N(C)C[C@@H]1OCc2ccccc2-c2c(n(C)c3ccccc23)C(=O)N([C@H](C)CO)C[C@@H]1C,27.3*,.,9.7*,23.2,-26.2,5.6,2.5,31.7*,16.0*
CC(=O)C(N=Nc1ccccc1)(Sc1nnc(-c2ccccc2)n1-c1ccccc1)C(C)=O,26.2*,-0.3,13.8*,29.5,-0.1,4.1,1.6,12.6,10.5*
CC(=O)c1cccc(-c2ccnc3c2CC(C(=O)Nc2ccc(Cl)cc2)O3)c1 (configuration not stated),24.1*,.,8.7*,43.4,-36.1,3.4,0.9,11.5,7.3
Cc1cc(F)ccc1C(O)c1ncc(-c2ccc(Oc3ccccc3)cc2)[nH]1 (configuration not stated),29.5*,.,11.8*,16.0,-8.1,6.0,2.3,19.9*,14.2*
CCN(c1ccccc1)S(=O)(=O)c1cc(C(=O)OC(C)C(=O)Nc2ccc3c(c2)OCCO3)ccc1C (configuration not stated),27.5*,1.5,15.1*,31.8,-3.5,8.0,3.2,17.3,13.1*
COc1ccc(NC(=O)COC(=O)c2c3c(nc4ccccc24)CCCC3)cc1Cl,23.5*,4.2,11.9*,27.2,-35.0,4.5,2.5,30.3*,18.7*
CN(C)c1ccc(C(CNS(=O)(=O)c2ccc(F)c(F)c2)c2c[nH]c3ccccc23)cc1 (configuration not stated),40.0*,22.5*,13.7*,36.4,-30.3,13.1,4.2,54.5*,31.2*
C[C@@H]1CN([C@H](C)CO)C(=O)c2c(c3ccccc3n2C)-c2ccccc2CO[C@@H]1CN(C)C(=O)Nc1ccc2c(c1)OCO2,21.5*,.,13.8*,3.0,-29.8,3.7,1.1,19.9*,9.5*
Cc1cc(NC(=O)CS(=O)(=O)c2cn(Cc3cccc(Cl)c3)c3ccccc23)no1,20.1*,.,10.7*,12.1,-33.7,0.2,0.5,11.0,7.2
N#Cc1c(/N=C/c2ccc(-c3ccccc3C(=O)O)o2)sc2c1CCCC2,-51.6,0.7,-16.3,-0.3,5.3,.,.,.,.
COc1ccc(Br)cc1C(=O)Nc1cccc(NC(=O)c2ccco2)c1,11.6,5.0,3.7,27.4,-25.3,.,.,.,.
COc1ccc(OC)c(NC(=O)CNC(c2ccccc2)c2ccccc2)c1,24.5*,0.0,13.9*,24.0,6.5,5.1,2.2,37.0*,14.0*
COC(=O)C1CCCN(C(=O)C2CCN(S(=O)(=O)c3cccc4cccnc34)CC2)C1 (configuration not stated),-4.0,.,-0.9,.,0.6,.,.,.,.
O=C(COC(=O)[C@@H]1CCCN1S(=O)(=O)c1ccc(Cl)cc1)NC12CC3CC(CC(C3)C1)C2,9.8,-2.2,5.1,22.6,-10.4,.,.,.,.
O=C(Nc1ccc(F)cc1)OCc1cn(Cc2cccc(F)c2F)nn1,3.5,.,0.4,.,-8.1,.,.,.,.
CCCCCC(=O)NC1CCCCN(C)C1=O (configuration not stated),2.5,.,0.0,.,1.8,.,.,.,.
CCCCNS(=O)(=O)c1ccc2nc(SCC(=O)c3ccc(C#N)cc3)[nH]c2c1,18.2,-0.9,4.6,-8.2,-34.0,.,.,.,.
COc1ccc(-n2c(SCC(=O)Nc3ccccc3-c3ccccc3)nnc2-c2ccco2)cc1,-2.5,.,4.6,.,-2.1,.,.,.,.
CCOC(=O)c1c(C)[nH]c(C)c1C(=O)COC(=O)c1cccc(C)c1O,20.0*,-9.8,9.3*,18.5,-12.5,6.0,1.1,7.2,7.5
CC(C)(C)NC(=O)C(c1ccc(-c2ccccc2)cc1)N(C[C@H]1CC[C@@H]([C@@H]2CC[C@H](CO)O2)O1)C(=O)c1ccc2ccccc2c1 (some centres not stated),21.2*,2.1,10.3*,15.8,-18.2,3.2,0.7,16.0,10.1*
COc1cc(F)ccc1Oc1cccc2c1S(=O)(=O)N(C1CC1)C[C@@H](COCc1ccccc1)O2,28.7*,.,10.6*,.,-7.6,3.8,1.1,27.1*,17.4*
SMILES,ADAM10 inh,NR3A LBD binder,ADAM17 inh,FAS-TE inh,sPLA2-III inh,ADAM10 confirm,ADAM17 ctr,ADAM10 counter,ADAM17 confirm
COC(=O)C1CN(Cc2ccccc2)CCS(=O)(=O)N1Cc1cn(Cc2ccc(C)cc2)nn1 (configuration not stated),2.8,.,1.4,.,-7.0,.,.,.,.
COc1ccc(-c2sc3cc4c(cc3c2-c2ccc3c(c2)OCCO3)OCO4)cc1,-0.2,0.6,-2.4,30.4,-7.1,.,.,.,.
O=C(Nc1cccnc1)c1cccnc1Cl,1.8,-0.1,-2.0,-6.5,1.6,.,.,.,.
Cc1oc2c(cc(NS(=O)(=O)c3cccs3)c3ccccc32)c1C(=O)OC(C)C,23.6*,4.2,9.7*,19.3,-40.9,6.2,2.5,37.7*,14.4*
CCn1c(SCC(=O)Nc2ccc(C(N)=O)cc2)nc2sc(C)c(C)c2c1=O,1.4,.,0.7,.,0.3,.,.,.,.
NC(=O)c1c(N)[nH]c(C(=O)c2ccccc2)c1-c1ccc(Cl)cc1Cl,-16.8,.,-4.2,.,15.7,.,.,.,.
O=C(/C=C/c1ccc([N+](=O)[O-])cc1)c1ccccc(=O)c1O,25.3*,-0.2,11.5*,7.6,1.5,12.8,4.2,31.9*,33.3*
Cc1nc2ccc(S(=O)(=O)NCC(=O)N(C)Cc3ccccc3F)cc2s1,-9.5,.,-3.8,.,7.5,.,.,.,.
C[C@@H]1CC=C[C@@H]2[C@H]1C(=O)N(Cc1ccccc1)[C@H]2c1cccc(Br)c1,2.3,-2.6,8.6*,26.6,11.5,.,.,15.7,10.4*

# Screens as filed in PubChem.
